This is an account of results in PubChem BioAssay (NCI).

The panel holds about 83,000 compounds, 20% with a hit somewhere; the sample as a whole holds those more often.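 Negative percent growth values reflect cell death: -40 means 40% of the cells present at the start died, and -100 means all died.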 Unmarked numbers belong to inactive results. Activity calls are given as the source filed them. How the source made its calls: active means growth percent below 10; inactive means the rest.

What all share (experiment): NCI-60 one-dose screen, 48 h (100 = growth as untreated, 0 = no growth, -100 = all killed)
What all share (conditions): 10 µM unless noted

Assay [1] concerns SR leukemia.
In assay [2] the test system is RPMI-8226 leukemia.
The test system of assay [3] is OVCAR-8 ovarian.
Assay [4] deals with OVCAR-4 ovarian.
Assay [5] relates to SK-OV-3 ovarian.
The test system of assay [6] is IGROV1 ovarian.
Assay [7] deals with OVCAR-3 ovarian.
Assay [8] deals with HS 578T breast.
In assay [9] the test system is NCI/ADR-RES ovarian.

Regarding `CC(O)c1ncc(/C=C2\SC(=S)N(Cc3ccccc3)C2=O)s1` (stereo unspecified), the growth in assay [1] was 82.4%; in assay [2], 52.3%; in assay [3], 102%; in [4], 85.1%; in [5], 96.6%; in assay [6], 100%. Further, the growth was 97.2% in assay [7], 109% in [8] and 99.5% in [9].

Turning to `Oc1c(I)cc(-c2nc3ccccc3s2)cc1CN(Cc1ccccn1)Cc1ccccn1`, the growth in assay [1] was 6.31% (active); in assay [2], 15.2%; in [3], 10.9%; in [4], 31.9%; in assay [5], 18.5%; in assay [6], 5.99% (active). The growth was 31.5% in assay [7], 46.8% in assay [8] and -2.29% (active) in assay [9].

`CC/C(Cc1ccccc1)=C(\c1ccc(OCCN2CCCCCC2)cc1)c1ccc(OC(=O)NCc2ccccc2)cc1`: the growth in [1] was -21.1% (active); in [2] it was 30.8%; in [3], 58.9%; in [4] it was 57%; in assay [5] it was 88.6%; in [6], 63.5%. For the same compound, the figures for the growth in assay [7], in [8] and in [9] were 89.8%, 78.6% and 74%, respectively.

On to `CN1CCN(CCOc2ccc(-c3cnc4c(-c5ccc(C(F)(F)F)cc5)cnn4c3)cc2)CC1`, for which the growth in assay [1] is -8.03% (active); in assay [2], 1.38% (active); in assay [3], 27.2%; in assay [4], 57.2%; in assay [5], 85.6%; in [6] it was 38.8%. Moreover, the growth was -3.51% (active) in assay [7], 56% in assay [8] and 52.8% in assay [9].

Take `COc1ccc(Nc2ncccc2NC(=O)c2cn(Cc3cccc(Oc4ccccc4)c3)nn2)cc1OC`: the growth in assay [1] is 34.9%; in assay [2], 73.2%; in assay [3] it was 90.8%; in [4], 68.2%; in assay [5], 93.5%; in assay [6], 89.5%. For the same compound, the growth is 73.3% in assay [7], 72.9% in assay [8] and 77% in assay [9].

Consider `Cc1ccc2[nH]c(=O)c3c(c2c1)OC(N)=C(C#N)C31C(=O)c2cccc3cccc1c23` (stereo unspecified), for which the growth was 92.9% in assay [1]; 97.8% in assay [2]; 103% in assay [3]; 89.4% in [4]; 105% in assay [5]; 90% in assay [6]. In addition, the growth is 101% in [7], 93.9% in assay [8] and 102% in assay [9].

With `CC[C@H](C)[C@H](NC(=O)[C@H](CCCNC(=N)N)NC(=O)[C@H](Cc1c[nH]c2ccccc12)NC(=O)[C@@H](NC(=O)[C@H](CCCCN)NC(=O)[C@H](CCCCN)NC(=O)[C@@H](NC(=O)[C@@H](NC(=O)[C@@H](NC(=O)[C@H](CCCCN)NC(=O)[C@H](Cc1ccccc1)NC(=O)[C@H](CCCCN)NC(=O)[C@H](CCCCN)NC(=O)[C@H](Cc1ccccc1)NC(=O)[C@@H](NC(=O)[C@@H](N)CCCCN)[C@@H](C)CC)[C@@H](C)O)[C@@H](C)CC)[C@@H](C)CC)C(C)C)C(=O)N[C@@H](Cc1ccccc1)C(=O)NCC(=O)N[C@@H](CCCNC(=N)N)C(=O)N[C@@H](Cc1ccccc1)C(N)=O`, the growth in assay [1] is 1.72% (active); in assay [2], -18% (active); in [3], 0.804% (active); in assay [4], -31.3% (active); in assay [5] it was 13.9%; in assay [6], -25.8% (active). Moreover, the growth in [7] was -23.8% (active); in assay [8], -21.3% (active); in [9], -11.9% (active).

As to `Cc1ccc(C(=O)c2ccc(CC(=O)N/N=C/c3ccc(O)cc3O)n2C)cc1`, the growth in [1] was 17.3%; in [2], 48.4%; in assay [3], 48.4%; in assay [4] it was 20.7%; in assay [5], 45.1%; in [6] it was 41.7%. The growth is 37.2% in assay [7], 74.9% in [8] and 34.6% in assay [9].

With `CCOC(=O)c1c(C)c2c(n1C)CSc1cc(S(=O)(=O)c3ccccc3)c(=O)[nH]c1-2`, the growth in assay [1] was 45% [100 µM]; in [2], 28.9% [100 µM]; in assay [3] it was 34.4% [100 µM]; in [4], 26.4% [100 µM]; in assay [5], 26.8% [100 µM]; in assay [6] it was 30.6% [100 µM]. The growth in assay [7] is 18.5% [100 µM]; in assay [8], 53.6% [100 µM]; in [9] it was 18.6% [100 µM].

With `COc1cc2c(/C=C3\C(=O)Nc4ccccc43)c(C(=O)O)[nH]c2cc1C`, the growth is 91.3% in assay [1]; 87% in [2]; 103% in assay [3]; 95.3% in [4]; 129% in [5]; 108% in assay [7]. Moreover, the growth in assay [8] is 137%; in assay [9] it was 84.1%.

Consider `COC(=O)C1=C(C)NC(C)=C(C(=O)OCC(C)C)C1c1ccccc1[N+](=O)[O-]` (stereo unspecified), for which the growth is 20.3% in assay [1]; 53.1% in assay [2]; 61.6% in [3]; 51.8% in assay [4]; 82.7% in assay [5]; 56.9% in assay [6]. In addition, the growth in assay [7] was 56.5%; in assay [8], 112%; in assay [9], 48.8%.

On to `CC(C(=O)O)n1c(O)c(C=Nc2cccnc2)sc1=S` (stereo unspecified), for which the growth in assay [1] is 97.8%; in assay [2], 83.6%; in assay [3] it was 90.7%; in [4], 92.4%; in assay [5] it was 98.4%; in assay [6], 84.2%. Further, the growth was 105% in assay [7], 74.9% in [8] and 98.7% in [9].

In the case of `Cc1ccc(-c2csc(NC(=O)N3CCN(c4cc5c(cc4F)c(=O)c(C(=O)O)cn5C4CC4)CC3)n2)cc1`, the growth in assay [1] was 18.2%; in [2] it was 4.84% (active); in assay [3], 7.72% (active); in assay [4], 33.5%; in assay [5], -11.6% (active); in assay [6], 17%. Further, the values for the growth in assay [7], in [8] and in assay [9] were 7.6% (active), 38.6% and 21.8%, respectively.

Consider `FC(F)(F)c1[nH]ncc1-c1nc2c(N3CCCCC3)cc3[nH]ncc3c2c2c1CCCC2`, for which the growth was -4.82% (active) in assay [1]; -6.13% (active) in assay [2]; 7.14% (active) in assay [3]; 24.3% in assay [4]; -25% (active) in [5]; -8.41% (active) in assay [6]. The values for the growth in assay [7], in assay [8] and in assay [9] were -2.67% (active), -11.8% (active) and 44.8%, respectively.

For the compound `c1ccc(CCc2ccccc2-c2cc(-c3ccccc3)on2)cc1`, the growth was 75.7% in assay [1]; 83.5% in [2]; 103% in assay [3]; 77.2% in assay [4]; 83.1% in assay [5]; 66.4% in [6]. In addition, the growth in [7] is 96%; in assay [8] it was 89.4%; in assay [9], 98.3%.

Turning to `CC1(C)CC[C@]2(C(=O)N3CCOCC3)CC[C@]3(C)C(=CC[C@@H]4[C@@]5(C)C/C(=C/c6ccncc6)C(=O)C(C)(C)[C@@H]5CC[C@]43C)[C@@H]2C1`, the growth in [1] is -31.3% (active); in assay [2], -33.5% (active); in assay [3] it was 34%; in assay [4] it was 14.2%; in assay [5], 28.9%; in assay [6], 33.1%. Further, the results for the growth in assay [7], in [8] and in assay [9] were 16.1%, 27.5% and 26.2%, respectively.

Consider `Cc1ccc(O)c(NC(=O)c2ccc(CNc3ccnc(C(F)(F)F)c3)cc2)c1`, for which the growth was 36.4% in assay [1]; 15.2% in assay [2]; 69.6% in assay [3]; 53.1% in [4]; 82% in assay [5]; 51.4% in assay [6]. In addition, the growth was 140% in [7], 85.4% in assay [8] and 50.3% in assay [9].

As for `Cc1cc2oc(=O)cc(CP(=O)(O)O)c2cc1O`, the growth in [1] is 106%; in assay [2] it was 118%; in assay [3], 99.5%; in assay [4], 103%; in assay [5], 105%; in assay [6], 91.6%. The growth in assay [7] was 102%; in [8] it was 94.5%; in assay [9] it was 105%.
